Drawing on ChEMBL document CHEMBL3988442, “University of Dundee, Small-Polar-MMV Screening Library” (2021), this text covers Percent Effect for four molecules.

For some of these results: Results with a measured potency or affinity are listed apart.

Set-up in all cases: scale not given: direction of the effect not stated beside the values
The target of assay [1] is Protein translocase subunit SecA (Escherichia coli (strain K12)) (UniProt P10408). The experiment in a line: Assay to Identify E. coli SecA ATPase Inhibitors. The assay is classed as functional. The conditions noted are these: 30 µM.
Protein translocase subunit SecA (Escherichia coli (strain K12)), sequence (P10408 whole entry): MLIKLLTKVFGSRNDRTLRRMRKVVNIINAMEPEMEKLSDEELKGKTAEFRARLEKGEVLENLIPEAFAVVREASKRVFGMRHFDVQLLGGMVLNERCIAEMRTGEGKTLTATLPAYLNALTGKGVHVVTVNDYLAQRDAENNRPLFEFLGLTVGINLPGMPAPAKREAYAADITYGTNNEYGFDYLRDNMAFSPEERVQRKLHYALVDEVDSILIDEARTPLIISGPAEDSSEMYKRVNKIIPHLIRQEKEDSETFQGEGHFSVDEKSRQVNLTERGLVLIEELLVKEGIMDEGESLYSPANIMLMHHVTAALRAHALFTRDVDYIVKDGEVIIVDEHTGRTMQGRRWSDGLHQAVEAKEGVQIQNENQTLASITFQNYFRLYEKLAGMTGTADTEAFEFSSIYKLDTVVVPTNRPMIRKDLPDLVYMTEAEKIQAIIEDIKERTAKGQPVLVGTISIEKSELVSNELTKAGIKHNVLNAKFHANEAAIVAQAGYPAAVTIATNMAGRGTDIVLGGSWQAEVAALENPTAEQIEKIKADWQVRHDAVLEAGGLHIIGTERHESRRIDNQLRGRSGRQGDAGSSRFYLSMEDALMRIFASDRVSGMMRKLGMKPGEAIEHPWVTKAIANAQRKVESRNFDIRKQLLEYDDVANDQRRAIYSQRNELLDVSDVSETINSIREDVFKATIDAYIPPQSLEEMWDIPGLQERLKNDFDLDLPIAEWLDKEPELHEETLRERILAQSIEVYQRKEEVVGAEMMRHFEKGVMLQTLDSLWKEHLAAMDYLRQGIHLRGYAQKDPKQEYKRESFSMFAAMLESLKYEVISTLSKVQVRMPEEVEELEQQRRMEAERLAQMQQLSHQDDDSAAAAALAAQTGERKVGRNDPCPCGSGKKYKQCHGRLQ
The target of assay [2] is T1, Ubiquitin-activating enzyme e1, putative (Leishmania donovani (strain BPK282A1)) (UniProt E9BSI1).
T1 sequence (whole entry): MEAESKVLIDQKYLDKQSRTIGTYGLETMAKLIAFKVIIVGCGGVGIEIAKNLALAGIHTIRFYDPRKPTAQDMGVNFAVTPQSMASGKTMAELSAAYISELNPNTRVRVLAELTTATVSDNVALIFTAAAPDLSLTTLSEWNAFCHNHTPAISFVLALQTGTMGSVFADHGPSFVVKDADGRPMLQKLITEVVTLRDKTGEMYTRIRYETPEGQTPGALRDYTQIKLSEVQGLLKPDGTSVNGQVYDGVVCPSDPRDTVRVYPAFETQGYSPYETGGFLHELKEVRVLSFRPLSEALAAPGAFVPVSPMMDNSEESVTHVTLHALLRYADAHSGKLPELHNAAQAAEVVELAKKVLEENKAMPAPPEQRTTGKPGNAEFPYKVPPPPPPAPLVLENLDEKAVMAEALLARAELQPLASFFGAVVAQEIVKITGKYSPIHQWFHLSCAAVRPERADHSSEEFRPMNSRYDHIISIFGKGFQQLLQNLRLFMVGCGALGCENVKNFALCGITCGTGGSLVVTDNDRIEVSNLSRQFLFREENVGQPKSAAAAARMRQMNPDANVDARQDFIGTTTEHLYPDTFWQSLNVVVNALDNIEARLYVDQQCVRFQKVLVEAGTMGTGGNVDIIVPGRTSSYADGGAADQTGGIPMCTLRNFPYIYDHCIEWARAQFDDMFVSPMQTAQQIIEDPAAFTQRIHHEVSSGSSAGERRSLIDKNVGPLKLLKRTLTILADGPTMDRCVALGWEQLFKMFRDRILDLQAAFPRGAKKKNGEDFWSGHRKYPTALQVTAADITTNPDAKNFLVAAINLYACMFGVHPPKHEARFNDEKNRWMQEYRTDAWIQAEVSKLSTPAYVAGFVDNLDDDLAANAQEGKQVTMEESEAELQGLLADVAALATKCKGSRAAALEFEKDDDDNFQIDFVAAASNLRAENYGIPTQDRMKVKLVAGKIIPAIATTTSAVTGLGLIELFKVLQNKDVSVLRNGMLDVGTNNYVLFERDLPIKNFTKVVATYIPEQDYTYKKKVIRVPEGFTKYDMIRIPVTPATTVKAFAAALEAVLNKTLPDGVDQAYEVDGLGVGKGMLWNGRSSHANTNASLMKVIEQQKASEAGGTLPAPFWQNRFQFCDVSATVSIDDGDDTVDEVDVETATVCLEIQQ
The assay can be described thus: Leishmania donovani Ubiquitin Activating Enzyme (LdE1). The assay is classed as functional. To be noted: 30 µM.

In assay [3] the target is T2, Aspartate--tRNA(Asp/Asn) ligase (Mycobacterium tuberculosis (strain ATCC 25618 / H37Rv)) (UniProt P9WFW3). Further: in the data most compounds retested in dose-response had high values.
T2 sequence (whole entry): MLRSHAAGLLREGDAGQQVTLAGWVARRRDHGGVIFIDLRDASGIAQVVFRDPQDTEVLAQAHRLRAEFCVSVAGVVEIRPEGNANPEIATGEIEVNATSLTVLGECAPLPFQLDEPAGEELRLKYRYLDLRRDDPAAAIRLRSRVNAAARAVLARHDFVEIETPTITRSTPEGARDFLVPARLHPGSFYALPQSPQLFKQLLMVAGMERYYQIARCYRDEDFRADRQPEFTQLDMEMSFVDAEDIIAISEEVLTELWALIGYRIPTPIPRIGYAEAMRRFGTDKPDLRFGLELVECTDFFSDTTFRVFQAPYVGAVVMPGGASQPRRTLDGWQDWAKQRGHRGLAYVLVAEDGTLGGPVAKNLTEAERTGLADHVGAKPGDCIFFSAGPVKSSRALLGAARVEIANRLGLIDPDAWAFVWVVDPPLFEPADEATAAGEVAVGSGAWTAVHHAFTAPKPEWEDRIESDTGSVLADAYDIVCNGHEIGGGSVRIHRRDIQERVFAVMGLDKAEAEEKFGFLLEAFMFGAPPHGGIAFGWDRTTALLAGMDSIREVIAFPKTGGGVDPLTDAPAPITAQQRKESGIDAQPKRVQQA
The assay can be described thus: Assay for Asp RNA synthetase-1 from Mycobacterium tuberculosis. The conditions noted are these: 30 µM. The assay is classed as functional.

In assay [4] the target is AMP-activated protein kinase, AMPK (Homo sapiens) (UniProt P54646+O43741+P54619+Q9UGJ0+Q9Y478+Q13131+Q9UGI9). The experiment in a line: AMP-dependent Kinase enzyme assay. An in vitro enzyme assay that detects ADP turnover that is directly proportional to AMPK activity. This uses naive AMPK that is activated during the assay with MK-8722. The class given is functional. To be noted: 30 µM.

Assay [5] addresses Sialic acid-binding Ig-like lectin 9 (Homo sapiens) (UniProt Q9Y336). The experiment in a line: Hs-Siglec9 ALPHAscreen SOP 20170721. To be noted: 10 µM. A general note: Alpha assays give light when donor and acceptor beads are brought close together.
Assay [6] relates to Trypanosoma cruzi. The assay can be described thus: Trypanosoma cruzi phosphomannomutase and mannose-1-phosphate guanylyltransferase assay. The assay is classed as functional. To be noted: 10 µM.
Assay [7] addresses T3, Arginase-2, mitochondrial (Homo sapiens) (UniProt P78540).
T3 sequence (whole entry): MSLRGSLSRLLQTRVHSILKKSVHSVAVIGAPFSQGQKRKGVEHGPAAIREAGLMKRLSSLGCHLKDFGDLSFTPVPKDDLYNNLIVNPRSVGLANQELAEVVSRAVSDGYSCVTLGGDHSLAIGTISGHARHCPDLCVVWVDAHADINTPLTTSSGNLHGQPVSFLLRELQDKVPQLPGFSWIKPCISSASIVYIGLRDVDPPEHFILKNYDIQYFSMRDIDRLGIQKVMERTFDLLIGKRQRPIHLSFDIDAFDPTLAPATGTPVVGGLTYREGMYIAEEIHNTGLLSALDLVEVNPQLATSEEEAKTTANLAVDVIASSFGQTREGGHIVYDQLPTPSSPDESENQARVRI
The assay can be described thus: in vitro enzyme assay to detect the production of urea directly proportional to the activity of Arginase II. Further: in the data most compounds retested in dose-response had high values. The class given is functional. To be noted: 33.3 µM.

The target in assay [8] is T4, Proteasome subunit beta (Trypanosoma cruzi) (UniProt O96673).
T4 sequence (whole entry): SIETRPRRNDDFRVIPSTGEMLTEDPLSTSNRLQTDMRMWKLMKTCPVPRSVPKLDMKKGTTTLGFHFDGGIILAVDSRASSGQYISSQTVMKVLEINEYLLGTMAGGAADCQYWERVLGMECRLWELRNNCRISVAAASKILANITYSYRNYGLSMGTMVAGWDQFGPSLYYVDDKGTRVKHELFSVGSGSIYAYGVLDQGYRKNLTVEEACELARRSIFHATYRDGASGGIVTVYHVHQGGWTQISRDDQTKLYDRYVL
The experiment in a line: Trypanosoma cruzi proteasome chymotrypsin-like activity (TcProtChymo) assay. Further: in the data most compounds retested in dose-response had high values. The conditions noted are these: 9.37 µM. The assay is classed as functional.

The species entered for assay [9] is Homo sapiens. The experiment in a line: To identify inhibition of the IFN signalling (Jak-Stat) pathway via expression of an eGFP reporter gene under the control of an IFN-stimulated response element (ISRE) containing MxA promoter. The assay is classed as functional. The conditions noted are these: 30 µM. A general note: Reporter assays use an easily measured gene product as a stand-in for the process of interest.

In assay [10] the target is Shiga toxin 2 (Escherichia coli O157:H7) (UniProt P09385+P09386). The experiment in a line: E. coli 0.157:H7 Shiga Toxin SOP - stx2 screening assay. The assay is classed as functional. To be noted: 30 µM.
For assay [11], the target named is T5, Tyrosyl-tRNA synthetase, putative (Trypanosoma cruzi (strain CL Brener)) (UniProt Q4DSP6).
T5 sequence (whole entry): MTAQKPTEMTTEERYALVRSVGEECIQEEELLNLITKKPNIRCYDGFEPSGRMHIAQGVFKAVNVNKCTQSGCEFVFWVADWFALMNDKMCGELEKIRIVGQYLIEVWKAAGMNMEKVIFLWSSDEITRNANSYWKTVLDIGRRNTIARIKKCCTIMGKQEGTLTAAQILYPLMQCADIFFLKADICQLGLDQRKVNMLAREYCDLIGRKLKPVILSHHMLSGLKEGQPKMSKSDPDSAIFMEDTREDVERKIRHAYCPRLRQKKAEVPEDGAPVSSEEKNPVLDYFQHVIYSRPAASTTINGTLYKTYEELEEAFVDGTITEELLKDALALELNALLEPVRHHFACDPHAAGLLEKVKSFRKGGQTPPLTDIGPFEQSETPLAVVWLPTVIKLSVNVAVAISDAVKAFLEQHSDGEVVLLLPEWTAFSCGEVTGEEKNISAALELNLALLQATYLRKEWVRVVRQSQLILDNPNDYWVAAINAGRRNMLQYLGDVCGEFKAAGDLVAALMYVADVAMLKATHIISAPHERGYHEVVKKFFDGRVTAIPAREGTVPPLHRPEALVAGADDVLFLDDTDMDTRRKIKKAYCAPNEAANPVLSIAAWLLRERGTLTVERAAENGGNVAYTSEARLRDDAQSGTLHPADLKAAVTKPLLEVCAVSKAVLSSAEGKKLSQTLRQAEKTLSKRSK
The assay can be described thus: Trypanosoma cruzi tyrosyl tRNA synthetase (TcYRS) _High Tyrosine SOP. Further: in the data most compounds retested in dose-response had high values. The assay is classed as functional. To be noted: 30 µM.

Assay [12] addresses T5, Tyrosyl-tRNA synthetase, putative (Trypanosoma cruzi (strain CL Brener)). The experiment in a line: Trypanosoma cruzi tyrosyl tRNA synthetase (TcYRS) SOP. The assay is classed as functional. The conditions noted are these: 30 µM.
The target in assay [13] is Chromo domain-containing protein 1 (Saccharomyces cerevisiae (strain ATCC 204508 / S288c) (Baker's yeast)) (UniProt P32657). The experiment in a line: ScCHD-1 Enzyme Inhibition Assay. Further: in the data most compounds retested in dose-response had high values. The assay is classed as functional. To be noted: 30 µM.
Chromo domain-containing protein 1 (Saccharomyces cerevisiae (strain ATCC 204508 / S288c) (Baker's yeast)), sequence (P32657 whole entry, the tested form may be a part): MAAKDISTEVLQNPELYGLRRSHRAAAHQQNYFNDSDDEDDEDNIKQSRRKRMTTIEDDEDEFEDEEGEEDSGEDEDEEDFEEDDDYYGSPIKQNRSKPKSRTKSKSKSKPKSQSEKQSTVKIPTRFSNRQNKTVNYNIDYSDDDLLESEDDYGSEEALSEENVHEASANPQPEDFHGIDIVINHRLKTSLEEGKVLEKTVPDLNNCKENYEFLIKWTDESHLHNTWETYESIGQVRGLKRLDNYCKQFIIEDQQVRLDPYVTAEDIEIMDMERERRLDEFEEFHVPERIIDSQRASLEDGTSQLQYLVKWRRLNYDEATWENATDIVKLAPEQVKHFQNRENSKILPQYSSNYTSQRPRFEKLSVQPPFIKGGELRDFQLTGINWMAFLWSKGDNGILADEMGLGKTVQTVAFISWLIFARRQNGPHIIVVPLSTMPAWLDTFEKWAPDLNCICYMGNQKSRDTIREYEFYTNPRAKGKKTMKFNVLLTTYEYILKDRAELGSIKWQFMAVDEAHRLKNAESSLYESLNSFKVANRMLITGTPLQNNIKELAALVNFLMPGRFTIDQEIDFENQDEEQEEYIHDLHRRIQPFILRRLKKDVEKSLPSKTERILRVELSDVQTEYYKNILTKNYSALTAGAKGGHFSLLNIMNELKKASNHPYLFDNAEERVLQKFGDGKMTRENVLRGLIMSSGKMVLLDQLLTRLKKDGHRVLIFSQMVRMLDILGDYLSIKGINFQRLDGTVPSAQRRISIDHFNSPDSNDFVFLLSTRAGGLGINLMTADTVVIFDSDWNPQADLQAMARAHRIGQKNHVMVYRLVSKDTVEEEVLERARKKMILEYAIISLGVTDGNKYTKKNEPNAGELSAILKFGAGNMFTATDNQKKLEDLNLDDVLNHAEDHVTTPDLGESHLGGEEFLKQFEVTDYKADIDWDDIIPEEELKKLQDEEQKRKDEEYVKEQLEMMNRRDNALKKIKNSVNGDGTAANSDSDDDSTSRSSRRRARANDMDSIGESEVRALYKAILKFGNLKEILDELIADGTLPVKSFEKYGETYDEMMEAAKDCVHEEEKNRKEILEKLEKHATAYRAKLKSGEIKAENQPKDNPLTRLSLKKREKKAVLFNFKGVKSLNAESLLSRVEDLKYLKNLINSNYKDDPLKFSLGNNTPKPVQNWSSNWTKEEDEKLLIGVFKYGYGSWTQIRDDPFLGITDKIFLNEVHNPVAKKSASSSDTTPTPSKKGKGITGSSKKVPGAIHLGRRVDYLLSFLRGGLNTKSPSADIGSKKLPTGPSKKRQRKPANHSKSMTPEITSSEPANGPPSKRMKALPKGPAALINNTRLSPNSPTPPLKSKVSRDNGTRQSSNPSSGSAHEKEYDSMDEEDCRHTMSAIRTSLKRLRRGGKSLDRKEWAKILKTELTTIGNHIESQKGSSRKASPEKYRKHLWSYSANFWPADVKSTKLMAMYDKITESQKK

Sialic acid-binding Ig-like lectin 9 (Homo sapiens), sequence (Q9Y336 whole entry): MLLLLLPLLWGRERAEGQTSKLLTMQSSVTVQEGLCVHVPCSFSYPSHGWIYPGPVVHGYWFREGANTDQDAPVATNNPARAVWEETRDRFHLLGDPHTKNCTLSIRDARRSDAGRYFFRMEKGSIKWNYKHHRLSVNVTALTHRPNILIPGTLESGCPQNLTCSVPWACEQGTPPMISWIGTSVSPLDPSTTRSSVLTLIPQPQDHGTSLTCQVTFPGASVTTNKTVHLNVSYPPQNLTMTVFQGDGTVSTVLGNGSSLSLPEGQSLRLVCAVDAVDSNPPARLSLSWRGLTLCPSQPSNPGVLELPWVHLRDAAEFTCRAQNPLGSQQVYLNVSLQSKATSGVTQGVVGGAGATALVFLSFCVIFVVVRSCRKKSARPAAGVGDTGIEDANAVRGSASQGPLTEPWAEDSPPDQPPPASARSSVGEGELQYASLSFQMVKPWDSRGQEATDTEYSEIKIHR

In the case of `O=C(C1CCC1)N1CCC2(CC1)OCCO2`, the Percent Effect in [1] is -3.54%; in [2], -2.63%; in [3] it was -4.73%; in assay [4], 2.75%; in [5], 1.15%; in assay [6], -1.85%. In addition, the Percent Effect was 7.1% in [7]; 6.04% in assay [8]; 5.13% in assay [9]; -1.29% in assay [10]; 0% in [11]; 5.2% in assay [12]. For the same molecule, the Percent Effect in assay [13] was -0.64%.
On to `CCOCC(O)CN1CCN(C(=O)Cc2ccc3c(c2)CCO3)CC1` (configuration not stated), for which the Percent Effect in [1] was 1.74%; in assay [2], 10.5%; in assay [3], 0.3%; in assay [4] it was 2.16%; in assay [5], 5%; in assay [6], -3.76%. Also, the Percent Effect stood at 6.51% in assay [7]; 21.4% in assay [8]; 19.4% in [9]; 30.7% in assay [10]; 3.43% in assay [11]; 12.2% in assay [12]. Further, the Percent Effect in [13] was -2.97%.
`CC(C)N1CCc2c(CN(C)Cc3ccco3)cncc2C1`: the Percent Effect in assay [1] was -2.76%; in assay [2] it was 0%; in [3], -1.51%; in assay [4], 0.165%; in assay [5], 16.7%; in assay [6], -3.86%. In addition, the Percent Effect in assay [7] is -22.8%; in assay [8], 0.171%; in assay [9], -0.596%; in [10], -0.895%; in assay [11], 4.17%; in assay [12], -7.5%. Also, the Percent Effect in assay [13] was -4.61%.
Regarding `COc1ncccc1CN1C[C@@H]2COC[C@]2(COCC2CC2)C1`, the Percent Effect in assay [1] was -2.06%; in assay [2] it was 1.33%; in [3], 0.116%; in assay [4] it was 0.466%; in [5], 5.34%; in assay [6], -9.23%. In addition, the Percent Effect was 24.5% in [7]; 14.4% in assay [8]; 2.6% in assay [9]; -25.1% in assay [10]; 6.35% in assay [11]; 2.56% in assay [12]. In addition, the Percent Effect in assay [13] is -9.86%.
